Measurements from PubChem BioAssay (NCATS).
Inconclusive results are not listed. Activity calls are given as the source filed them. Calls come from the whole dose curve; as a rule, active = well fitted curve in the direction sought with a large enough effect; inconclusive = small, poorly fitted or top-dose-only effect, or another doubt; inactive = no such curve, though single readings can be large; an effect the other way counts as inactive or inconclusive.

Key:
[1] = target: Luciferin 4-monooxygenase (Photinus pyralis) (UniProt P08659); assay: Firefly luciferase counterscreen qHTS: Assay Interference Panel against the NCATS CANVASS Library (AID 1347363); note: series mostly up to about 57 µM
Procedure, shortened: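 Purified P. pyralis luciferase (0.04 ug/mL, 4x reagent) added to Tris-acetate buffer with 0.013 mM D-luciferin, 0.013 mM ATP and 13.3 mM Mg-acetate; compounds preincubated 15 min, then luminescence read after 5 min, RT.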

[2] = KB-8-5-11 Cancer Cell Toxicity qHTS against the NCATS CANVASS Library (AID 1347364); note: nearly all actives have a fitted effect of over 75% in size
Procedure, shortened: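 Viability read as CellTiter-Glo luminescence after 72 h at 37 °C, 5% CO2. 11-point compound series on 500 KB-8-5-11 cells/well in DMEM/10% FBS. Follow-up plating included 1 uM tariquidar in the medium.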

[3] = SDT Cancer Cell Toxicity qHTS against the NCATS CANVASS Library (AID 1347365);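 note: SDT canine glioma cells 500 per well in 1536 well plates; series mostly up to about 46 µM; nearly all actives have a fitted effect of over 60% in size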
Procedure, shortened: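 Cytotoxicity taken from CellTiterGlo ATP luminescence after 72 hr at 37C, 5% CO2. Canine glioma line SDT, 500 cells/well, treated at 11 concentrations; bortezomib dose series as control.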

[4] = KB-3-1 Cancer Cell Toxicity qHTS against the NCATS CANVASS Library (AID 1347366); note: series mostly up to about 46 µM; nearly all actives have a fitted effect of over 75% in size
Procedure, shortened: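 Luminescence from CellTiter-Glo (10 min, room temperature) measured KB-3-1 viability after 72 hr compound exposure at 37C. Cells were seeded at 500/well and tested in an 11-point series.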

[5] = qHTS for ATAD5 Agonist screened against the NCATS CANVASS Library (AID 1347367);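 note: luciferase reporter driven by ATAD5 which rises upon DNA damage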
Procedure, shortened: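 HEK293T-ATAD5 luc reporter; 2000 cells/well; 5hr settle; cpd 11-pt qHTS; 16hr 37C 5% CO2 dark; viability by CellTiter-Fluor (AFC fluorescence); then luciferase luminescence, 30min RT.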

[6] = G06 Cancer Cell Toxicity qHTS against the NCATS CANVASS Library (AID 1347368); note: series mostly up to about 46 µM; nearly all actives have a fitted effect of over 60% in size
Procedure, shortened: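 Viability measured by CellTiterGlo ATP luminescence after 72 hr at 37C, 5% CO2. Canine G06 glioma cells plated at 500/well. Compounds tested as 11-point qHTS titrations.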

[7] = MCF7 Cancer Cell Toxicity qHTS against the NCATS CANVASS Library (AID 1347369)
Procedure, shortened: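 Cells seeded at 500/well, then compound pinned. Plates incubated 72 hr at 37C, 5% CO2. CellTiterGlo added; luminescence read.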

[8] = qHTS for ATAD5 Antagonist screened against the NCATS CANVASS Library (AID 1347370);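 note: HEK293T cells carrying an ATAD5 luciferase reporter co-treated with 10 µM 5-fluorouridine; series mostly up to about 46 µM; nearly all actives have a fitted effect of over 65% in size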
Procedure, shortened: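 Compounds (11-point) co-dosed with 10 µM 5-FUrd for 16 h at 37 °C onto HEK293T-ATAD5 luciferase reporter cells. Viability measured by CellTiter-Fluor fluorescence, then ATAD5 reporter signal by luminescence.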

[9] = J3T Cancer Cell Toxicity qHTS against the NCATS CANVASS Library (AID 1347371);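 note: J3T is a canine glioma cancer cell line seeded at 500 cells per well; series mostly up to about 46 µM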
Procedure, shortened: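 Cytotoxicity read as CellTiterGlo ATP luminescence after 72 h incubation (37C, 5% CO2) of J3T canine glioma cells (500/well) with an 11-point compound series.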

[10] = target: Nuclear receptor subfamily 1 group I member 3 (Homo sapiens) (UniProt Q14994); assay: qHTS for Constitutive Androstane Receptor (CAR) Antagonist screened against the NCATS CANVASS Library (AID 1347372);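 note: cells stimulated with 50 nM CITCO agonist so inhibition reflects antagonism; luciferase from CYP2B6 promoter reporter driven by hCAR in HepG2 cells; series mostly up to about 46 µM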
Procedure, shortened: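 Luminescence readout (ONE-Glo, 30 min RT) of CYP2B6-2.2kb reporter in HepG2-hCAR cells after 24hr, 37C treatment with compound against 50 nM CITCO; CellTiter-Fluor viability read beforehand.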

[11] = target: Nuclear receptor subfamily 1 group I member 3 (Homo sapiens) (UniProt Q14994); assay: qHTS for Constitutive Androstane Receptor (CAR) Agonist screened against the NCATS CANVASS Library (AID 1347373);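 note: every well also contained 1.5 µM PK11195 alongside the test compound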
Procedure, shortened: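 Agonist mode with 1.5uM PK11195 present: compounds for 24hr on HepG2-hCAR-CYP2B6 cells. CellTiter-Fluor fluorescence (ex 405, em 540 nm) gives viability; ONE-Glo luminescence reports CAR activation.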

[12] = qHTS for Hypoxia signaling pathway (HIF-1) antagonists against the NCATS CANVASS Library (AID 1347374);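 note: HRE-bla ME-180 cells stimulated with cobalt chloride to stabilize HIF-1alpha; series mostly up to about 38 µM; nearly all actives have a fitted effect of over 60% in size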
Procedure, shortened: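 Antagonism scored as loss of CoCl2-driven (60 uM stock added) HRE beta-lactamase signal, read by CCF4 FRET at 460/530 nm. Compounds were tested in an 11-point series on ME-180 reporter cells for 17 hrs at 37C, with parallel CellTiter-Glo cytotoxicity.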

[13] = qHTS for Hypoxia signaling pathway (HIF-1) agonists against the NCATS CANVASS Library (AID 1347375)
Procedure, shortened: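 Beta-lactamase reporter under HRE control in ME-180 cells; compounds (11-point qHTS series) added after 5 hrs plating, then 17 hrs at 37C. FRET substrate read after 2 hr; same-well CellTiter-Glo luminescence gave viability and normalization.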

[14] = qHTS for H2AX Agonists against the NCATS CANVASS Library (AID 1347378);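 note: phospho-H2AX S139 level in CHO-K1 lysates by TR-FRET emission ratio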
Procedure, shortened: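 CHO-K1, 1000 cells/well, o/n 37C; cpd several conc, 3 hr 37C, 0.76% DMSO; lyse 30 min RT; cryptate anti-pH2AX(S139) + d2 anti-H2AX, 24 hr RT; HTRF 665/620.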

[15] = qHTS for Inflammasome Signaling Inhibitors: IL-1-beta AlphaLISA screen against the NCATS CANVASS Library (AID 1347379);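 note: human THP-1 cells primed with LPS then triggered with ATP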
Procedure, shortened: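 Secreted IL-1B from human THP-1 cells quantified by AlphaLISA 16 hr after compound addition (final up to 57.5 uM). A 1 hr compound pretreatment preceded inflammasome activation with 250 ng/mL LPS plus 1.25 mM ATP (final).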

[16] = Inflammasome Signaling qHTS Counterscreen: IL-1-beta AlphaLISA counterscreen against the NCATS CANVASS Library (AID 1347381);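 note: cell-free check with purified IL-1β in medium and no THP-1 cells; series mostly up to about 57 µM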
Procedure, shortened: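 Purified IL-1-beta (4 pg/well) + compound, 11-pt conc. series; acceptor beads 6 ug/mL + biotin-Ab 0.6 nM final, 1 h RT; SA-donor 24 ug/ml final, 30 min dark RT; read ex 680/em 615.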

[17] = Cytotoxicity qHTS for assessment of Hepg2 cells membrane integrity screened against the NCATS CANVASS Library (AID 1347387)
Procedure, shortened: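 Membrane damage quantified as fluorescent LDH-release signal (ex 560, em 590 nm) in HepG2 cells treated 5 hr at 37C. qHTS format, 11 concentrations spanning 0.59 nM - 46 uM final, cells plated at 2000 per well the night before.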

[18] = qHTS for Activators of p53 Stress Response Pathway screened against the NCATS CANVASS Library (AID 1347388)
Procedure, shortened: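 p53RE-bla HCT-116 cells (4000/well) were pre-incubated for 5 h, then treated with compound (11 points) for 16 h at 37C. After 2 h with CCF4, the 460/530 nm ratio gave reporter activation; CellTiter-Glo measured viability.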

[19] = qHTS assay for small molecule disruptors of mitochondrial membrane potential screened against the NCATS CANVASS Library (AID 1347389); note: series mostly up to about 46 µM; nearly all actives have a fitted effect of over 60% in size
Procedure, shortened: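 Mitochondrial membrane potential in HepG2: 1 h compound treatment (11-point concentration series), 30 min m-MPI dye at 37C, then dual fluorescence of J-aggregates (ex 540/em 590) and monomers (ex 490/em 535); lower red/green ratio indicates depolarization.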

[20] = qHTS for activators of Nrf2/ARE signaling pathway screened against the NCATS CANVASS Library (AID 1347391); note: nearly all actives have a fitted effect of over 60% in size
Procedure, shortened: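 Eleven-point qHTS, 16 h treatment of HepG2 cells carrying an ARE-driven beta-lactamase reporter; CCF4 ratio read (405 nm excitation, 460 and 530 nm emission), with CellTiter-Glo ATP luminescence for viability.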

[21] = qHTS for activators of dead-cell proteases activity screened against the NCATS CANVASS Library (AID 1347392);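 note: luminescence from protease leaking out of membrane-damaged cells cleaving impermeant substrate; rising signal means more cytotoxicity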
Procedure, shortened: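 HepG2, 2000 cells/well, 18 h attach; cpd 11-pt, 5 h 37C 5% CO2; CytoTox-Glo (AAF-aminoluciferin) 15 min RT; luminescence read.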

[22] = Vero-766 cells viability qHTS against the NCATS CANVASS Library: Counterscreen for Zika virus inhibition assay (AID 1347394)
Procedure, shortened: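 Vero 766, no virus; 1000 cells/well; o/n attach; cpd 11-pt; 72 h, 37C, 5% CO2; CTG luminescence; cell-free media wells = 100% inhibition.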

[23] = qHTS for inhibitors of Wild type Zika virus screened against the NCATS CANVASS Library (AID 1347396);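 note: ATP luminescence of surviving cells so rescue from viral cell killing; series mostly up to about 46 µM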
Procedure, shortened: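 Vero 766 cells, 1000/well, o/n attach; cpds pin-transferred (11-pt qHTS); WT Zika added; 72 h, 37C, 5% CO2; CellTiter Glo lumi. Uninfected + vehicle = 100% inhibition.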

Measured: Potency

Chain of Nuclear receptor subfamily 1 group I member 3 (Homo sapiens) (Q14994 whole entry, looked up): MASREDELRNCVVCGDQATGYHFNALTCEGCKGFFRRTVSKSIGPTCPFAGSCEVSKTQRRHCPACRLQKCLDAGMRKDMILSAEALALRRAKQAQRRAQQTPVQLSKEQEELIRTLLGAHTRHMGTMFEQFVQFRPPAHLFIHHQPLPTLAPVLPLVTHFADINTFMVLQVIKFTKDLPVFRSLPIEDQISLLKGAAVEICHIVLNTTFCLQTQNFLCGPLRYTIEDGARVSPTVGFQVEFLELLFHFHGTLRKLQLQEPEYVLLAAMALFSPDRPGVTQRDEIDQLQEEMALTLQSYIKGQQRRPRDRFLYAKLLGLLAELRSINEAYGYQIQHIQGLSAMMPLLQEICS
Chain of Luciferin 4-monooxygenase (Photinus pyralis) (P08659 whole entry, looked up): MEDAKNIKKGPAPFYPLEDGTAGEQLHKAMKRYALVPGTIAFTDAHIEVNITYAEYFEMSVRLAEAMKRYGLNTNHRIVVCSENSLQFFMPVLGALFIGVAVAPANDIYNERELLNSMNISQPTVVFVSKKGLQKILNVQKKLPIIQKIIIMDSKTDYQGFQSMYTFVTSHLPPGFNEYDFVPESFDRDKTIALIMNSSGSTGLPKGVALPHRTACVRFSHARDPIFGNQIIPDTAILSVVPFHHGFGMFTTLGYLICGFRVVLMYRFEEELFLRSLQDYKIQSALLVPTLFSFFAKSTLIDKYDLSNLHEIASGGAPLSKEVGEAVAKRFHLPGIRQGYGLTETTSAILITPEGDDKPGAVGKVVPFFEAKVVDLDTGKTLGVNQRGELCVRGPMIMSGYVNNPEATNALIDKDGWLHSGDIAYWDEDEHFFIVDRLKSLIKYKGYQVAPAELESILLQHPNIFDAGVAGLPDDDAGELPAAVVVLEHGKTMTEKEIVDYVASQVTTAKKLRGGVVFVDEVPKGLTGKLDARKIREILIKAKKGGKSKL

O=C(OC1Cc2c(O)cc(O)cc2OC1c1cc(O)c(O)c(O)c1)c1cc(O)c(O)c(O)c1 (stereo not drawn)
inactive: all assays above
